Experimental data as given in PubChem BioAssay AID774 (SRMLSC, 2007).
The whole screen tested about 65,000 compounds, of which about 15 (0.02%) were called active.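 How the source made its calls: active means single-dose screening hits from any of four coupled enzyme assays that gave an IC50 when retested across doses; inconclusive means no clear call, values can overlap the other calls; inactive means the rest.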 Not all results are given here.

Test: NADH-endpoint coupling enzyme inhibition profiling – biochemical, MLSMR library, artefact control, profiling panel (AID 774);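 further: the DPM-DC format reads NADH fluorescence rather than 340 nm absorbance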
Conditions: coupled PK/LDH NADH assays, four targets; at 10 µM; hits give high values

inhibition, inactive:
COc1cc(OC)cc(C(=O)Nc2ccc(-c3nc4ccccc4o3)c(O)c2)c1 9%
CC1(C)C(=O)Nc2ccccc2N1C(=O)COC(=O)Cn1cnc2ccccc2c1=O 11%
CC1CCCCC1NC(=O)CCS(=O)(=O)c1cccc2nonc12 (stereo not given) 2%
c1csc(CN2CCN(Cc3cccs3)C2c2cccs2)c1 5%
O=C(CSc1nnc(Cc2ccccc2)n1-c1ccccc1)N1CCOCC1 5%
CCc1c(O)nc(SCC(=O)N2CCCCC2)n(-c2ccccc2C)c1=O 11%
O=C(NC1CCN(Cc2ccccc2)CC1)c1ccccc1F 1%
Cc1ccc(NC(=O)c2cc(-c3ccc(C)o3)nc3ccccc23)nc1 5%
CCOC(=O)C1CCN(C(=O)Cc2c(C(=O)O)[nH]c3ccccc23)CC1 1%
Cc1ccn2cc(C(=O)NC3CCN(Cc4ccccc4)CC3)nc2c1 4%
CC1Cc2ccccc2N1C(=O)CSc1nc2ccccc2o1 (stereo not given) 4%
COC(=O)CN(c1cccc(C(C)=O)c1)S(C)(=O)=O 6%
C[N+](C)(C)CCOP(=O)([O-])OC[C@H](O)CO 2%
COc1ccc(OC)c(C(=O)c2coc3ccc(OC)cc23)c1 0%
Cc1cc(C)nc(NC2=NCC(=O)N2c2ccc(Cl)cc2)n1 2%
Nc1ccc(-n2nncc2-c2ccco2)cc1 3%
CCOC(=O)CSc1nnc(CNC(=O)c2ccco2)n1-c1ccc(F)cc1 5%
CCOC(=O)C1C(=O)NC(N2CCN(c3ccccc3)CC2)=NC1c1ccco1 (stereo not given) 7%
O=C(O)C1CCCN1S(=O)(=O)c1ccc2c(c1)CCC2 (stereo not given) 8%
CNC(=O)n1ccc(C(=O)N2CCCCC2)n1 2%
Cc1ccc(-c2ccc(=O)n(CC(=O)NCCCN3CCCCC3)n2)cc1 8%
CN(Cc1ccccc1)c1nc2c(c(=O)[nH]c(=O)n2C)n1CCSc1nc2ccccc2[nH]1 4%
COC(=O)C(C)N(C#N)c1nc(C)nc(C)n1 (stereo not given) 9%
CCOc1ccc(NC(=O)Nc2ccc(N(C)C(C)=O)cc2)cc1 4%
CC(c1ccco1)N(C(=O)c1ccc(S(=O)(=O)N2CCCCC2)cc1)c1ccccn1 (stereo not given) 1%
Cc1ccc(-c2nc(COC(=O)c3c(C)noc3C)cs2)cc1 7%
COc1ccc(OCc2cccc(C(=O)N3CCCC3)c2)cc1 9%
CCOC(=O)N1CCN(C(=O)c2ccc(CN(c3ccc(C)c(C)c3)S(C)(=O)=O)cc2)CC1 2%
CCOC(=O)N1CCN(C(=O)COc2ccc(Br)cc2)CC1 5%
COc1ccccc1C(=O)N1CCN=C1SCc1cccnc1 2%
Cn1c(=O)[nH]c(=O)c2c1nc(CN(Cc1ccccc1)Cc1ccccc1)n2CCN1CCOCC1 0%
CCOC(=O)c1nnn(-c2nc(OC)nc(N(C)C)n2)c1-c1ccccc1 6%
O=C(CSc1nc2ccccc2o1)N1CCN(c2ccc(Cl)cc2)CC1 3%
CCOC(=O)N1CCN(C(=O)CN(C2CCCCC2)S(C)(=O)=O)CC1 3%
O=C(C1CCN(CC2CCCCC2)CC1)N1CCCC1 17%
O=C(CS(=O)(=O)c1cn(Cc2ccc(Cl)cc2)c2ccccc12)N1CCOCC1 1%
CC1CN(c2cc(=O)n(-c3cccc(Br)c3)c(=O)[nH]2)CC(C)O1 (stereo not given) 2%
OC(COc1cccc(OCC(O)CN2CCCC2)c1)CN1CCCC1 (stereo not given) 3%
COc1ccc(C2CC(c3ccc(C)cc3)Nc3nc(N)nn32)cc1 (stereo not given) 1%
CCOc1ccc(-c2nnn(CC(=O)N3CCN(c4ccc(F)cc4)CC3)n2)cc1OCC 1%
COc1ccccc1Cc1nc(-c2ccc(C)cc2)no1 1%
Cc1cc(=O)[nH]c(=S)[nH]1 0%
COc1ccccc1C1/C(=C(/O)c2ccc(OC(C)C)cc2)C(=O)C(=O)N1c1cc(C)on1 (stereo not given) 5%
OCCCNC(c1ccccc1)c1ccc(O)cc1 (stereo not given) 6%
Cc1cc(C(F)(F)F)nn1CC(=O)N1CCCC1 2%
CCOC(=O)Cn1c(SC)nc2sc3c(c2c1=O)CC(C)(C)OC3 4%
COCCNC(=O)c1ccccc1-c1nc(-c2ccccc2Cl)no1 4%
Cc1nc(CNS(=O)(=O)c2cccnc2)cs1 5%
Cc1cc(C)nc(N(C#N)CC(=O)Nc2ccccc2)n1 7%
COc1ccc(-c2noc(CN(C)S(=O)(=O)c3ccc(C)cc3)n2)cc1 6%
CN1CCN(S(=O)(=O)c2ccc(NC(=O)c3ccco3)cc2)CC1 2%
CCOc1ccc(CN(Cc2ccco2)C(c2cccs2)c2nnnn2C(C)(C)C)cc1 (stereo not given) 1%
CCOC(=O)c1ccc(N2C(=O)CC(N3CC(C)OC(C)C3)C2=O)cc1 (stereo not given) 3%
CC(=O)Nc1ccc(S(=O)(=O)N2CCN(C3CCCCCCC3)CC2)cc1 6%
CC(C)(C)c1ccc(C(=O)NCCC(=O)NCc2ccco2)cc1 6%
CCSC1(SCC)N=C(N)C2(C#N)C(c3ccccc3)NC(C)=CC12C#N (stereo not given) 1%
COc1ccccc1-n1nnnc1S(=O)(=O)Cc1ccc(Cl)cc1 5%
Cc1noc(C)c1S(=O)(=O)N(CC(=O)Nc1ccc2c(c1)OCCO2)c1ccc(C(C)C)cc1 8%
CCCCOC(=O)c1[nH]c(C)c(C(=O)OC)c1C 1%
CC(Oc1ccc(Cl)cc1)C(=O)Nc1ncccn1 (stereo not given) 5%
Cc1noc(C)c1CSc1nc2cc(S(=O)(=O)N3CCOCC3)ccc2o1 4%
O=C1CCC(=O)N1CCOP1(=O)COc2ccccc2OC1 4%
O=C(NCc1ccc2c(c1)OCO2)c1cc2c(s1)CS(=O)(=O)C2 6%
CCCOP(=O)(c1ccc(N(C)C)cc1)C(O)c1cc(OC)c(OC)c(OC)c1 (stereo not given) 2%
CSc1nc(C)nc2c1c(=O)n(C)c(=O)n2C 5%
